The record followed here is PubChem BioAssay (EPA / NIEHS).

Read-out in assay [1]: Interleukin 17F (IL17F), IL17F (gene 112744)
Nature of the assay: BSK_BT_xIL17F: BioMAP Diversity Plus: BT Assay for Interleukin 17F (IL17F) Biomarker Activity (AID 2284243). The conditions noted are these: primary human B cells with PBMC. The method in brief:
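Human PBMC co-cultured with B cells, compound exposure 24 h; secreted IL-17F quantified by Luminex xMAP, referenced to DMSO control. PBMC viability measured in parallel by Alamar Blue reduction.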

Read-out in assay [2]: Actin alpha 1 (ACTA1), ACTA1 (gene 58)
Nature of the assay: BSK_MyoF_ACTA1: BioMAP Diversity Plus: MyoF Assay for Actin alpha 1 (ACTA1) Biomarker Activity (AID 2284244). The conditions noted are these: primary human lung fibroblasts. The method in brief: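 Cells were exposed to chemical for 24 h before a-SMA levels were quantified by ELISA in human lung fibroblasts. Increases were fitted against DMSO as negative control; parallel SRB staining (0.1% after 10% TCA fixation, 560 nm) assessed cytotoxicity.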

Read-out in assay [3]: Interleukin 2 (IL2), IL2 (gene 3558)
Nature of the assay: BSK_BT_xIL2: BioMAP Diversity Plus: BT Assay for Interleukin 2 (IL2) Biomarker Activity (AID 2284245). The conditions noted are these: primary human B cells with PBMC. The method, boiled down: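 The BT system combines human B cells with peripheral blood mononuclear cells. Twenty-four hours after chemical dosing, secreted IL-2 was measured with xMAP bead technology, and responses were analyzed as increases over DMSO controls.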

Read-out in assay [4]: Basic fibroblast growth factor (bFGF), FGF2 (gene 2247)
As to the kind of experiment: BSK_MyoF_bFGF: BioMAP Diversity Plus: MyoF Assay for Basic fibroblast growth factor (bFGF) Biomarker Activity (AID 2284246). The conditions noted are these: primary human lung fibroblasts. The method in brief: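 Chemicals are added to human lung fibroblast cultures and incubated 24 h. bFGF is then measured by ELISA, while parallel cultures receive SRB staining for total protein as a cytotoxicity check. Data are fitted upward against DMSO.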

Read-out in assay [5]: Collagen IV, COL4A1 (gene 1282)
Nature of the assay: BSK_MyoF_CollagenIV: BioMAP Diversity Plus: MyoF Assay for Collagen IV Biomarker Activity (AID 2284247). Particulars: primary human lung fibroblasts. The method, boiled down: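 Human lung fibroblast system, 24 h chemical exposure. Endpoint: Collagen IV by ELISA, upward fit vs DMSO.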

Read-out in assay [6]: Monokine induced gamma interferon (MIG), CXCL9 (gene 4283)
Nature of the assay: BSK_KF3CT_MIG: BioMAP Diversity Plus: KF3CT Assay for Monokine induced gamma interferon (MIG) Biomarker Activity (AID 2284248). The conditions noted are these: primary human keratinocytes with fibroblasts. The method, boiled down: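 Human keratinocyte–foreskin fibroblast co-culture; MIG measured by ELISA 24 h after chemical dosing, fitted upward versus DMSO. Cytotoxicity was assessed in parallel cultures by SRB total-protein staining read at 560 nm.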

Read-out in assay [7]: Vascular cell adhesion molecule 1 (VCAM1), VCAM1 (gene 7412)
As to the kind of experiment: BSK_BF4T_VCAM1: BioMAP Diversity Plus: BF4T Assay for Vascular cell adhesion molecule 1 (VCAM1) Biomarker Activity (AID 2284249). The conditions noted are these: primary human bronchial epithelial cells with fibroblasts. The method in brief: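 Cell-surface VCAM-1 quantified by ELISA after 24 h chemical exposure of human bronchial epithelial/dermal fibroblast co-cultures, with SRB staining in parallel wells for cytotoxicity; DMSO baseline, positive-direction fitting.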

Read-out in assay [8]: Collagen I, COL1A1 (gene 1277)
As to the kind of experiment: BSK_hDFCGF_CollagenI: BioMAP Diversity Plus: hDFCGF Assay for Collagen I Biomarker Activity (AID 2284250). Particulars: primary human foreskin fibroblasts. The method in brief:
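Collagen I ELISA, primary human foreskin fibroblasts, 24 h chemical exposure, DMSO = negative control/baseline, positive fitting direction.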

Read-out in assay [9]: Interferon-inducible T-cell alpha chemoattractant (ITAC), CXCL11 (gene 6373)
Nature of the assay: BSK_hDFCGF_ITAC: BioMAP Diversity Plus: hDFCGF Assay for Interferon-inducible T-cell alpha chemoattractant (ITAC) Biomarker Activity (AID 2284251). Particulars: primary human foreskin fibroblasts. The method in brief: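 I-TAC levels were read by ELISA on human dermal foreskin fibroblast primary cultures 24 h after dosing, analysed against DMSO in the positive direction. Cytotoxicity was assessed alongside by sulforhodamine B total-protein staining.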

Read-out in assay [10]: Plasminogen activator inhibitor-1 (PAI1), SERPINE1 (gene 5054)
Nature of the assay: BSK_KF3CT_PAI1: BioMAP Diversity Plus: KF3CT Assay for Plasminogen activator inhibitor-1 (PAI1) Biomarker Activity (AID 2284252). Particulars: primary human keratinocytes with fibroblasts. The method, boiled down:
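Cells (human keratinocytes co-cultured with foreskin fibroblasts) are exposed to test chemical for 24 h. PAI-1 is then measured by ELISA and analysed for signal gain against DMSO.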

Read-out in assay [11]: Monocyte Chemoattractant Protein-1 (MCP1), CCL2 (gene 6347)
As to the kind of experiment: BSK_IMphg_MCP1: BioMAP Diversity Plus: IMphg Assay for Monocyte Chemoattractant Protein-1 (MCP1) Biomarker Activity (AID 2284253). The conditions noted are these: primary human endothelial cells with macrophages. The method, boiled down: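 ELISA readout of MCP-1 at 24 hours in IMphg co-cultures of venular endothelial cells and macrophages, normalised to DMSO; parallel cultures stained with sulforhodamine B for overt cytotoxicity.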

Read-out in assay [12]: Interleukin-8 (IL8), CXCL8 (gene 3576)
As to the kind of experiment: BSK_KF3CT_IL8: BioMAP Diversity Plus: KF3CT Assay for Interleukin-8 (IL8) Biomarker Activity (AID 2284254). Particulars: primary human keratinocytes with fibroblasts. The method, boiled down:
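Human keratinocyte/foreskin fibroblast co-culture dosed 24 h; IL-8 measured by ELISA relative to DMSO. Parallel cultures stained with SRB for total protein to flag cytotoxicity.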

Read-out in assay [13]: Macrophage Inflammatory Protein-1 Alpha (MIP1a), CCL3 (gene 6348)
Nature of the assay: BSK_IMphg_MIP1a: BioMAP Diversity Plus: IMphg Assay for Macrophage Inflammatory Protein-1 Alpha (MIP1a) Biomarker Activity (AID 2284255). The conditions noted are these: primary human endothelial cells with macrophages. The method in brief:
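MIP-1a protein levels were quantified by ELISA after 24 h treatment of human endothelial cell–macrophage co-cultures, compared with DMSO. Parallel cultures were fixed with TCA and stained with 0.1% SRB to gauge overt cytotoxicity.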

Read-out in assay [14]: Plasminogen activator inhibitor-1 (PAI1), SERPINE1 (gene 5054)
Nature of the assay: BSK_MyoF_PAI1: BioMAP Diversity Plus: MyoF Assay for Plasminogen activator inhibitor-1 (PAI1) Biomarker Activity (AID 2284256).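 Note: PAI-1 read 24 h after compound addition.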 The conditions noted are these: primary human lung fibroblasts. The method, boiled down: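 Primary human lung fibroblasts treated with chemical for 24 h; PAI-1 levels quantified by ELISA relative to DMSO. Cytotoxicity was assessed in parallel cultures by SRB total-protein staining (0.1% SRB after 10% TCA fixation, 560 nm).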

Read-out in a further assay: CD69, CD69 (gene 969)
Nature of the assay: BSK_IMphg_CD69: BioMAP Diversity Plus: IMphg Assay for CD69 Biomarker Activity (AID 2284257). Particulars: primary human endothelial cells with macrophages. The method, boiled down:
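Readout is ELISA for CD69 in primary human venular endothelial cell/macrophage co-culture, taken at 24 h post-dosing. SRB staining of parallel cultures gauged overt cytotoxicity; signal increase versus DMSO defined activity.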

Read-out in assay [15]: Eotaxin 3, CCL26 (gene 10344)
As to the kind of experiment: BSK_BF4T_Eotaxin3: BioMAP Diversity Plus: BF4T Assay for Eotaxin 3 Biomarker Activity (AID 2284258). Particulars: primary human bronchial epithelial cells with fibroblasts. The method in brief:
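ELISA measurement of Eotaxin-3 after 24 h chemical exposure in a bronchial epithelial/dermal fibroblast co-culture, with DMSO as baseline. Parallel SRB staining (0.1% SRB after 10% TCA fixation, 560 nm) flagged overt cytotoxicity.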

Read-out in assay [16]: Monocyte Chemoattractant Protein-1 (MCP1), CCL2 (gene 6347)
Nature of the assay: BSK_BF4T_MCP1: BioMAP Diversity Plus: BF4T Assay for Monocyte Chemoattractant Protein-1 (MCP1) Biomarker Activity (AID 2284259). Particulars: primary human bronchial epithelial cells with fibroblasts. The method in brief:
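MCP-1 ELISA readout taken 24 h after dosing in the BF4T system (bronchial epithelial cells plus dermal fibroblasts). Parallel SRB total-protein staining flagged cytotoxicity; DMSO served as baseline, positive fitting direction.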

Read-out in assay [17]: Intercellular Adhesion Molecule 1 (ICAM1), ICAM1 (gene 3383)
As to the kind of experiment: BSK_BF4T_ICAM1: BioMAP Diversity Plus: BF4T Assay for Intercellular Adhesion Molecule 1 (ICAM1) Biomarker Activity (AID 2284260). The conditions noted are these: primary human bronchial epithelial cells with fibroblasts. The method, boiled down: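 ICAM-1 levels measured by ELISA after 24 h chemical treatment of bronchial epithelial cell/dermal fibroblast co-cultures, read against DMSO baseline. Overt cytotoxicity checked in parallel cultures by sulforhodamine B staining.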

Read-out in assay [18]: Interleukin-8 (IL8), CXCL8 (gene 3576)
Nature of the assay: BSK_MyoF_IL8: BioMAP Diversity Plus: MyoF Assay for Interleukin-8 (IL8) Biomarker Activity (AID 2284261). Particulars: primary human lung fibroblasts. The method in brief:
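Human lung fibroblast (MyoF system) cultures dosed for 24 h, then IL-8 measured by ELISA. Response taken relative to DMSO; parallel SRB total-protein staining for cytotoxicity.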

Read-out in the next assay: CD90, THY1 (gene 7070)
Nature of the assay: BSK_BF4T_CD90: BioMAP Diversity Plus: BF4T Assay for CD90 Biomarker Activity (AID 2284262). Particulars: primary human bronchial epithelial cells with fibroblasts. The method, boiled down:
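CD90 levels by ELISA after 24 h treatment of human bronchial epithelial cell/dermal fibroblast cultures, analysed versus DMSO. Overt cytotoxicity checked in parallel cultures by sulforhodamine B staining.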

Several values for one entry are separate records, joined by “and”; a condition that tells them apart may be missing. Identical values can stand only once. A structure can be active in one record and inactive in another. Activity calls are given as the source filed them. Rule for the calls: active = hit-call score of the fitted dose curve at least 0.9, where 1 is the maximum; inactive = score below 0.9.

For orientation: AC50 means the concentration at which the activity in the assay is half-maximal. Regarding `O=S(=O)(OCC(F)(F)F)C(F)(F)C(F)(F)C(F)(F)C(F)(F)F`, the outcome in [1], in [2], in assay [3], in [4], in assay [5] and in [6] was inactive. Moreover, the outcome in assay [7], in [8], in assay [10], in assay [11], in [12] and in assay [14] was inactive. The outcome with CD69, CD69 (gene 969) was “inactive”; in [15] it was “inactive”; in assay [16], “inactive”; in assay [17], “inactive”; in assay [18] it was “inactive”; in the assay with CD90, THY1 (gene 7070), “inactive”. Also, the AC50 in assay [9] is 30 µM (active); in assay [13] it was 21 µM (active) and 5.95 µM (active).
For `COC(F)(C(F)F)C(F)(F)F` (stereo unspecified), the outcome in assay [1], in assay [2], in assay [3], in [4], in assay [5] and in [6] was inactive. The outcome is “inactive” in [7]; “inactive” in [9]; “inactive” in [10]; “inactive” in [12]; “inactive” in [14]; “inactive” with CD69, CD69 (gene 969). For the same molecule, the outcome in assay [15] is “inactive”; in [16] it was “inactive”; in [17], “inactive”; in assay [18], “inactive”; in the assay with CD90, THY1 (gene 7070), “inactive”. In addition, the AC50 in [2] is 0.556 µM (active).
`Nc1cc([N+](=O)[O-])cc(Cl)c1O`: the outcome in assay [1], in assay [2], in assay [3], in assay [4], in assay [5] and in [14] was inactive. For the same molecule, the outcome in assay [18] was inactive.
Regarding `C=CC(=O)OCCC(F)(F)C(F)(F)C(F)(F)C(F)(F)F`, the AC50 in assay [1] was 20.1 µM (active) and 14.3 µM (active); in assay [3] it was 46.6 µM (active) and 48 µM (active); in [9], 25 µM (active) and 21.5 µM (active). Further, the result in assay [2], in assay [4], in [5], in assay [6], in assay [7] and in assay [10] was inactive. Besides, the outcome in assay [12] was “inactive”; in assay [14], “inactive”; in the assay with CD69, CD69 (gene 969), “inactive”; in assay [15] it was “inactive”; in assay [16], “inactive”; in assay [17], “inactive”. In addition, the outcome in [18] is “inactive”; with CD90, THY1 (gene 7070) it was “inactive”.
In the case of `O=S(=O)(Cl)C(F)(F)C(F)(F)C(F)(F)C(F)(F)C(F)(F)C(F)(F)C(F)(F)C(F)(F)F`, the result in assay [1], in assay [2], in assay [3], in [4], in [6] and in assay [7] was inactive. For the same molecule, the outcome in assay [9] was “inactive”; in [12], “inactive”; in [14] it was “inactive”; in the assay with CD69, CD69 (gene 969) it was “inactive”; in [17], “inactive”; in [18], “inactive”. Further, in the assay with CD90, THY1 (gene 7070), the outcome was inactive. Also, the AC50 is 41.1 µM (active) and 30.1 µM (active) in assay [5]; 30 µM (active) in assay [7]; 25 µM (active) and 22.1 µM (active) in assay [10]; 15.1 µM (active) in the assay with CD69, CD69 (gene 969); 28.3 µM (active) and 19.5 µM (active) in [15]; 46.5 µM (active) and 43.3 µM (active) in assay [16].
Turning to `NC(=O)C(F)(F)C(F)(F)C(F)(F)C(F)F`, the result in assay [1], in assay [2], in assay [3], in [4], in assay [5] and in [6] was inactive. For the same molecule, the outcome in assay [7], in [9], in [10], in assay [12], in [13] and in assay [14] was inactive. The outcome was “inactive” with CD69, CD69 (gene 969); “inactive” in assay [15]; “inactive” in assay [16]; “inactive” in assay [17]; “inactive” in assay [18]; “inactive” with CD90, THY1 (gene 7070).
With `CCN(CC)c1ccc(C=O)cc1`, the result in [1], in assay [2], in [3], in assay [4], in assay [5] and in assay [14] was inactive. In [18], the outcome was inactive.
